According to PubChem BioAssay (Tox21):
“And” between values parts separate entries of the source, which are not always exact repeats. Equal values may be shown once. Inconclusive results are not listed. The source made the active and inactive calls. Unless noted, calls come from the whole dose curve.

Assays:
[1] = Nuclear factor erythroid 2-related factor 2/antioxidant responsive element (Nrf2/ARE) small molecule agonists: qHTS cell viability counter screen in human keratinocytes (AID 1919968; active = well fitted curve in the direction sought with a large enough effect in the repeat runs; an effect the other way counts as inactive or inconclusive; note: nearly all actives have a fitted effect of over 55% in size)
Method in brief: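 Cells of the KeratinoSens line were plated at 1,500 per well and left for 5 h before compound transfer from DMSO stocks. After a 23 h incubation (37 C, 5% CO2), CellTiter-Fluor was added. Signal was taken as fluorescence intensity 1 h later.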

[2] = Nuclear factor erythroid 2-related factor 2/antioxidant responsive element (Nrf2/ARE) small molecule agonists: luciferase reporter gene qHTS assay in human keratinocytes (AID 1919969); note: nearly all actives have a fitted effect of over 35% in size
[3] = target: Gonadotropin-releasing hormone receptor (Homo sapiens) (UniProt P30968); test: Human gonadotropin-releasing hormone receptor (GnRHR) small molecule agonists, calcium flux assay in GnRHR-HEK293 cells (AID 1920063); note: nearly all actives have a fitted effect of over 35% in size
Method in brief: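 Compounds dissolved in DMSO are pin-transferred onto dye-loaded GnRHR-HEK293 cells, which were seeded 18 h before at 37 C/5% CO2. Calcium signal is read as fluorescence intensity at 1 s intervals for 3 min.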

[4] = target: KiSS-1 receptor (Homo sapiens) (UniProt Q969F8); test: Human kisspeptin (KISS1R) small molecule agonists, calcium flux assay in KISS1R-HEK293 cells (AID 1920064; active = well fitted curve in the direction sought with a large enough effect in the repeat runs; an effect the other way counts as inactive or inconclusive)
Method in brief: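 Cell line: HEK293, stable human KISS1R. Dye loading 1 h at 37 C after 18 h culture. Read: kinetic fluorescence, 480/540 nm, 3 min at 1 s intervals.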

[5] = G protein-coupled receptor (GPCR) small molecule agonists, calcium flux assay: HEK293 wild type cell line counter screen (AID 1920065)
Method in brief: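 Tox21 10K compounds, 15 concentrations each in triplicate, pin-transferred in DMSO onto dye-loaded cells; kinetic read at 480/540 nm for 3 min, 1 s intervals.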

[6] = p53 small molecule agonists, cell-based qHTS assay with human liver microsomes: qHTS cell viability counter screen (AID 1963579); note: nearly all actives have a fitted effect of over 45% in size
Method in brief: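 Seed p53RE-bla cells at 4,000 per well; incubate 5 h at 37 C; add compound, human liver microsomes and NADPH; incubate 16 h at 37 C; add CellTiter-Glo; after 30 min at room temperature, read luminescence.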

[7] = p53 small molecule agonists, cell-based qHTS assay with rat liver microsomes: qHTS cell viability counter screen (AID 1963580); note: nearly all actives have a fitted effect of over 45% in size
Method in brief: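 After the beta-lactamase ratio was read, CellTiter-Glo was added to the same wells and luminescence measured at 30 min; cells had been treated 16 h at 37 C with compounds, rat liver microsomes and NADPH (0.5 mg/mL final each).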

[8] = p53 small molecule agonists, cell-based qHTS assay: qHTS cell viability counter screen (AID 1963581); note: nearly all actives have a fitted effect of over 45% in size
Method in brief: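 ATP content measured by luminescence in HCT-116 p53RE-bla cells treated 16 h at 37 C, same wells as the reporter screen.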

[9] = p53 small molecule agonists, cell-based qHTS assay (AID 1963582; active = well fitted activation curve with a large enough effect in the signal ratio in the repeat runs, not every such curve was filed as active; the % refers to the signal ratio; note: potency is the fitted concentration of half-maximal effect)
Method in brief: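 16 h compound exposure (37 C) of p53 response element–bla cells, preceded by 5 h recovery at 37 C/5% CO2; read-out via LiveBLAzer B/G FRET substrate, 2 h RT, fluorescence intensity.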

[10] = cAMP Responsive Elements (CRE) small molecule antagonists, cell-based qHTS assay (AID 1963591; active = well fitted inhibition curve with a large enough effect in the signal ratio in the repeat runs, not every such curve was filed as active; the % refers to the signal ratio)
Method in brief: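 First, CRE-bla HEK293T cells settled 18 h at 37 C. Next, compound and 0.25 uM final NKH477 were applied for 3 h. Last, LiveBLAzer B/G substrate was loaded for 2 h at room temperature.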

[11] = target: Beta-2 adrenergic receptor (Homo sapiens) (UniProt P07550); test: Adrenergic beta2 receptor (ADRB2) small molecule antagonists, cell-based qHTS assay (AID 1963592); note: series mostly up to about 92 µM; nearly all actives have a fitted effect of over 50% in size
Method in brief: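 Assay format: CHO-ADRB2 cells, 18-20hr seeding at 37C/5% CO2, then compound plus 1nM isoproterenol agonist mix for 0.5hr RT. Homogeneous time-resolved fluorescence cAMP detection after 1hr, expressed as 665/615 nm ratio.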

[12] = target: Beta-2 adrenergic receptor (Homo sapiens) (UniProt P07550); test: Adrenergic beta2 receptor (ADRB2) small molecule agonists, cell-based qHTS assay (AID 1963593);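 note: CHO cells stably overexpressing human ADRB2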
Method in brief: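 CHO cells stably over-expressing ADRB2 were plated overnight at 37C, then dosed with compounds plus a stimulation mix containing 100uM IBMX and 25uM Ro-20-1724 for 0.5hr at room temperature. cAMP was measured by HTRF competition, 1hr.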

[13] = target: D(2) dopamine receptor (Homo sapiens) (UniProt P14416); test: Dopamine D2 receptor (DRD2) small molecule agonists, cell-based qHTS assay (AID 1963594); note: nearly all actives have a fitted effect of over 35% in size
Method in brief: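 HEK293 cells stably expressing human DRD2, pre-treated with PDE inhibitor Ro20-1724 (0.1 mM final) and compound 10 min at room temperature, then stimulated with NKH477 (200nM […]) for 30 min. cAMP read by HTRF (665/620 nm).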

[14] = target: D(2) dopamine receptor (Homo sapiens) (UniProt P14416); test: Dopamine D2 receptor (DRD2) small molecule antagonists, cell-based qHTS assay (AID 1963595; active = well fitted inhibition curve with a large enough effect in the signal ratio in the repeat runs, with a control signal flat; the % refers to the signal ratio)
Method in brief: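 Stable D2 receptor HEK293 line, 24 h after seeding. Compound preincubated 10 min, then quinpirole (12 nM) with forskolin analogue NKH477 (200 nM), 30 min, room temperature. Detection by time-resolved FRET of cAMP.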

[15] = target: 5-hydroxytryptamine receptor 2A (Homo sapiens) (UniProt P28223); test: 5-hydroxytryptamine receptor 2A (HTR2A) small molecule antagonists, cell-based qHTS assay (AID 1963586); note: nearly all actives have a fitted effect of over 45% in size
Method in brief: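 CHO cells stably expressing human HTR2A were plated for 18 h at 37 C, then loaded with calcium dye for 1 h. Compounds were preincubated 5 min at room temperature before DOI (4 nM solution) was added. Kinetic fluorescence was read for 3 min.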

[16] = target: 5-hydroxytryptamine receptor 2A (Homo sapiens) (UniProt P28223); test: 5-hydroxytryptamine receptor 2A (HTR2A) small molecule agonists, cell-based qHTS assay (AID 1963587); note: nearly all actives have a fitted effect of over 30% in size
Method in brief: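 CHO cells stably expressing human HTR2A, plated 18 h, loaded with calcium dye 1 h at 37 C. Agonist mode: compounds added and intracellular calcium fluorescence recorded kinetically for 2 min at 1 sec intervals.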

[17] = target: Muscarinic acetylcholine receptor M1 (Homo sapiens) (UniProt P11229); test: Cholinergic receptor muscarinic 1 (CHRM1) small molecule antagonists, cell-based qHTS assay (AID 1963588); note: nearly all actives have a fitted effect of over 40% in size
Method in brief: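 Compounds were tested at 15 concentrations in three independent runs. Dye-loaded CHRM1-CHO cells were exposed 5 min at room temperature before stimulation by acetylcholine added at 50nM. Intracellular calcium was read kinetically on FDSS for 3 min.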

[18] = target: Muscarinic acetylcholine receptor M1 (Homo sapiens) (UniProt P11229); test: Cholinergic receptor muscarinic 1 (CHRM1) small molecule agonists, cell-based qHTS assay (AID 1963589); note: nearly all actives have a fitted effect of over 35% in size
Method in brief: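 Homogeneous fluorescence calcium flux, agonist mode. Human M1-expressing CHO cells; compound dosed at 15 concentrations, three independent runs; signal sampled every 1 sec.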

[19] = cAMP Responsive Elements (CRE) small molecule agonists, cell-based qHTS assay (AID 1963590)
Method in brief: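 HEK 293T cells stably bearing CRE-bla were plated at 2,000 cells per well and rested 18 h. Compounds, positive controls or DMSO were added for 3 h at 37 C. LiveBLAzer B/G substrate was then loaded for 2 h at room temperature.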

[20] = p53 small molecule agonists, cell-based qHTS assay with rat liver microsomes (AID 1963578)
Method in brief: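 Fluorescence from a beta-lactamase reporter under a p53 response element was measured after cells had been incubated 16 h at 37 C with test compound and rat liver microsomes plus NADPH (0.5 mg/mL final each).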

Measured: Potency

Sequence of Gonadotropin-releasing hormone receptor (Homo sapiens) (P30968 whole entry, looked up): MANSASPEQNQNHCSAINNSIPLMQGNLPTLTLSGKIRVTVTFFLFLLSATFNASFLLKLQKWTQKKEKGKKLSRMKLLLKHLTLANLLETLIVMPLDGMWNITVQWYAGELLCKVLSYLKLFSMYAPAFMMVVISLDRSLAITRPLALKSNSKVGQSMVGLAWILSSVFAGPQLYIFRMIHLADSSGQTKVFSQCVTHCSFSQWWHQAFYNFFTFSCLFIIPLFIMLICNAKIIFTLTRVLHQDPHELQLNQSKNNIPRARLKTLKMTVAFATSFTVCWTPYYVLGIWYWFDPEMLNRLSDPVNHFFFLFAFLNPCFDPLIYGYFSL
Sequence of D(2) dopamine receptor (Homo sapiens) (P14416 whole entry, looked up): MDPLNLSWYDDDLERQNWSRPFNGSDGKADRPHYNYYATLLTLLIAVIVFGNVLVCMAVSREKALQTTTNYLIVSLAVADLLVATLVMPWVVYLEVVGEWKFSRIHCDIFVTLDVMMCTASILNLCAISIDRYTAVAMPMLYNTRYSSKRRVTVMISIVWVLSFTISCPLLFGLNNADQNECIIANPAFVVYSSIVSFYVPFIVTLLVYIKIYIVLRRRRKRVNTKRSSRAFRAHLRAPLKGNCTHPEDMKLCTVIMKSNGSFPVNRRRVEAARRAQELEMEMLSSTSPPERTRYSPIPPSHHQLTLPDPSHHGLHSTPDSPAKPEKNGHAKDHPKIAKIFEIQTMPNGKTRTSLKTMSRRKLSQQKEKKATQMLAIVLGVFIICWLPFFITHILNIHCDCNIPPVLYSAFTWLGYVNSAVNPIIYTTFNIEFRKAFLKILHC
Sequence of 5-hydroxytryptamine receptor 2A (Homo sapiens) (P28223 whole entry, looked up): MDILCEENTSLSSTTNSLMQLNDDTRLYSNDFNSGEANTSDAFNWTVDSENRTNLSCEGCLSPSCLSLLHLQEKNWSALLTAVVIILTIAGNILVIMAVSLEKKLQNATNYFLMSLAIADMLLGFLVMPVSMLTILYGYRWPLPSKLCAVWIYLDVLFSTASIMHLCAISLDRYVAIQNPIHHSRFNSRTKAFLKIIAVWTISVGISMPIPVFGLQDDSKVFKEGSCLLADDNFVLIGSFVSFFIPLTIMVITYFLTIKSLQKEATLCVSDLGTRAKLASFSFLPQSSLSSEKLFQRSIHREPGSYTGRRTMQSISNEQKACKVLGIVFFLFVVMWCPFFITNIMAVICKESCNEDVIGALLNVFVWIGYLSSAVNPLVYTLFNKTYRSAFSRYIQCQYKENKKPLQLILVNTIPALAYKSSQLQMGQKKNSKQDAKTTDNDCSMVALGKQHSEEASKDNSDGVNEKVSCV
Sequence of KiSS-1 receptor (Homo sapiens) (Q969F8 whole entry, looked up): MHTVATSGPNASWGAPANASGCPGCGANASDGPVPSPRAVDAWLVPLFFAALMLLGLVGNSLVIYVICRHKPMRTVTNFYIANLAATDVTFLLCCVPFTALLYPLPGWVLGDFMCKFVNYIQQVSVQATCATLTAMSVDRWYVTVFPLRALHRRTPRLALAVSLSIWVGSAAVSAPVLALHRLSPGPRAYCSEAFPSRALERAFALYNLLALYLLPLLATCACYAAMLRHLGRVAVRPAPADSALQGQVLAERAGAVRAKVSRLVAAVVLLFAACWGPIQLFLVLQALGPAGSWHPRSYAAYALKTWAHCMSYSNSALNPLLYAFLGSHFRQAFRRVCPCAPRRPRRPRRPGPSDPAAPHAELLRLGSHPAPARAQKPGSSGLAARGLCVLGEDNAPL
Sequence of Beta-2 adrenergic receptor (Homo sapiens) (P07550 whole entry, looked up): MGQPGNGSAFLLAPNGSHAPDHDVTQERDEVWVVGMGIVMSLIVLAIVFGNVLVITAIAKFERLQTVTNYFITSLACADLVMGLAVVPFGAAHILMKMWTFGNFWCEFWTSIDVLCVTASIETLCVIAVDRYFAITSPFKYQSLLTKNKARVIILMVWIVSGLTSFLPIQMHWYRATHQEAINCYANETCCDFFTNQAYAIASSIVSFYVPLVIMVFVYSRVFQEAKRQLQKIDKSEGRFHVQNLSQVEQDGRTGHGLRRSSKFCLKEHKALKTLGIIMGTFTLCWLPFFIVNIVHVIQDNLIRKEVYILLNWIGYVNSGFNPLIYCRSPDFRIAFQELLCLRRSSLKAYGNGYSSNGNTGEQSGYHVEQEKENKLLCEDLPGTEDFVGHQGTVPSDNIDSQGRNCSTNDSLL
Sequence of Muscarinic acetylcholine receptor M1 (Homo sapiens) (P11229 whole entry, looked up): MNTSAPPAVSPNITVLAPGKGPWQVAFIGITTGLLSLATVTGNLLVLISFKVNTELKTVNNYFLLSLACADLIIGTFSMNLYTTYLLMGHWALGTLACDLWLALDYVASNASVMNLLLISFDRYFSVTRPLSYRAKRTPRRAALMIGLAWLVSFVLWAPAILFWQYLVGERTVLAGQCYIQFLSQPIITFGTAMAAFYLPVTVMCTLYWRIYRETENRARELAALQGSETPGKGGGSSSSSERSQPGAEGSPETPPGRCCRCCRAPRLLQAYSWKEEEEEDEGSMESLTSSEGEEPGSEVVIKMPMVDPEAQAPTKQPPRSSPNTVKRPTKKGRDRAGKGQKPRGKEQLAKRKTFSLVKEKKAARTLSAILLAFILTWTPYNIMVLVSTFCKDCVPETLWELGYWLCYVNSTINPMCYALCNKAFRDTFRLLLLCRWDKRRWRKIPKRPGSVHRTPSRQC

CC1=NN(c2ccccc2)C(=O)C1
not listed: [15] | [16] | [17] | [18] | [19] | [20]
inactive: all other assays above

CCN1CCCC1=O
not listed: [7] | [20]
inactive: all other assays above

COCCOC(=O)c1ccccc1C(=O)OCCOC
not listed: [12]
inactive: all other assays above

O=[N+]([O-])c1cccc(Cl)c1
inactive: all assays above

CC(C)=CCCC(C)CCO (stereo not given)
not listed: [7] | [12] | [15] | [20]
inactive: all other assays above

C#C[C@]1(O)CC[C@H]2[C@@H]3CCc4cc(O)ccc4[C@H]3CC[C@@]21C
active: [9] 16.1 µM
not listed: [10] | [15] | [16] | [17] | [18] | [19]
inactive: all other assays above

CCCCOC(=O)CC(CC(=O)OCCCC)(OC(C)=O)C(=O)OCCCC
not listed: [7] | [12] | [20]
inactive: all other assays above

S=c1nc[nH]c2nc[nH]c12
active: [9] 9.99 µM and 7.93 µM
not listed: [11] | [12] | [15] | [16] | [17] | [18]
inactive: all other assays above

CC1(C)O[C@@H]2C[C@H]3[C@@H]4CCC5=CC(=O)C=C[C@]5(C)[C@@]4(F)[C@@H](O)C[C@]3(C)[C@]2(C(=O)CO)O1
not listed: [9] | [12] | [15] | [16] | [17] | [18] | [19]
inactive: all other assays above
